High-throughput results as filed in PubChem.
HTR2A ag – activates the mouse 5-HT2A serotonin receptor; activation, % at 7.6 µM; CHO-K1 mHTR2A beta-arrestin complementation, luminescence; percent of 30 µM serotonin response; 360,000 compounds, 0.66% hits; P35363;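 active means activation above a run cutoff, the mean activation of all tested compounds plus 3 SD, cut at about 14% in these data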;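 further: 0% = plate median of compound wells and 100% = 30 µM serotonin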
MEX-5 binding – C. elegans MEX-5 TCR-2 RNA binding activity; MEX-5/FITC-TCR2 RNA binding, fluorescence polarization; active compounds read low; Q9XUB2; 300,000 compounds, 0.38% hits; AID 1832; activity score (negative = inhibition of binding), % at 10 µM;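 active means inhibition past about -25% in most replicates, and total fluorescence under double the plate's negative control median, limit read from the data; inconclusive means replicates evenly split on the limit, or fluorescence at least double controls; inactive means too little inhibition in most replicates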;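 further: 0% = DMSO and -100% = 5 µM competing unlabeled TCR2 RNA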
V-ATPase pH – regulators of yeast V-ATPase proton transport; S. cerevisiae, pHLuorin cytosolic pH fluorescence; response, % at 10 µM; 350,000 compounds, 0.37% hits; AID 504577; in the data active means response mostly above about 7.3%, no sharp cut-off; inactive means mostly below about 5.4%; further: actives read high
Exocytosis inh – lytic granule exocytosis inhibition. TALL-104 LAMP-1 surface exposure, flow cytometry; cells stimulated with thapsigargin and PMA. inhibition, % at 10 µM. 360,000 compounds, 0.66% hits. AID 651702;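 active means inhibition above about 55%, limit read from the data; inconclusive means no clear call, values can overlap the other calls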
VLA-4 inh – inhibition in a human VLA-4 binding assay | P13612 | VLA-4 expressing cells, ligand binding flow cytometry | inhibition, % (about 7 µM as worked out from the volumes in the protocol) | 330,000 compounds, 0.2% hits | AID 2557; in the data active means inhibition above about 50%
GASC-1 inh – human JMJD2C demethylase inhibition; 330,000 compounds, 0.069% hits; Q9H3R0; AID 2099; GST-JMJD2C(1-420) H3K9me3 demethylation, DELFIA europium; inhibition, % at 2.35 µM;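 active means more than half of a compound's replicate wells show inhibition beyond 50%, single wells judged on their own value; inconclusive means some, but no more than half, of replicates pass 50% inhibition; inactive means no replicate passes 50% inhibition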;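 further: signal counts dimethyl H3K9 product captured on neutravidin plate; 0% = median of DMSO wells and 100% = 0.3 times that DMSO median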
Target sequence (Q9H3R0 1-420 limits assumed): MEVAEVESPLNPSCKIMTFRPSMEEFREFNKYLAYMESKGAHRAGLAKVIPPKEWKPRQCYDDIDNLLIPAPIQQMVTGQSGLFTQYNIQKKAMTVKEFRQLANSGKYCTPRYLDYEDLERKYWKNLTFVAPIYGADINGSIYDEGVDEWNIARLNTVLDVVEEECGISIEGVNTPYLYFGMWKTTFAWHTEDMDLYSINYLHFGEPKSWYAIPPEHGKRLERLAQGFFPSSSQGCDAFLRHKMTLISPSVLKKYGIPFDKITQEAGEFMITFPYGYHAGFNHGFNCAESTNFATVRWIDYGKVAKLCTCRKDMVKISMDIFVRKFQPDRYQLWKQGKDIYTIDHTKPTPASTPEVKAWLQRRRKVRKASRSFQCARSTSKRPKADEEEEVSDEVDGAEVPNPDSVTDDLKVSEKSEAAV
* hit, by the source's call; ? = inconclusive; . = not tested or not shown. This is a sample that favours compounds with a hit; in the whole collection about 2.2% have one here.

SMILES | HTR2A ag | MEX-5 binding | V-ATPase pH | Exocytosis inh | VLA-4 inh | GASC-1 inh
CCN(C(=O)COc1ccccc1)c1nnc(-c2cccnc2)s1 | 1 | 0 | 26* | -1 | 3 | ?
O=C(COC(=O)c1ccc([N+](=O)[O-])s1)NCCc1ccccc1 | 17* | . | 4 | 1 | 1 | -3
C#CCOCCOCCOCCNc1nc(N2CCN(C(=O)CCCCCCCCCCNC(=O)[C@H](CCCCN)n3cc(C[C@@H](C)CC)nn3)CC2)nc(N2CCN(C(=O)CCCCCCCCCCNC(=O)[C@@H]([C@H](C)O)n3cc(C)nn3)CC2)n1 | 2 | . | -5 | 97* | -3 | 16
Cc1ccc(S(=O)(=O)N(C)c2ccc(OCc3cccc(C)c3)cc2)cc1 | -2 | 1 | 0 | -2 | 1 | -17
Oc1ccc(/C=N/NC(=S)Nc2cccnc2)c(O)c1O | 3 | -43* | 3 | 10 | . | -35
O=C(COC(=O)c1ccc([N+](=O)[O-])s1)c1ccc[nH]1 | 1 | . | 39* | 8 | 12 | -9
CC1CN(Cc2ccccc2)C(=S)N(c2ccccc2)C1=O (centres undefined) | -2 | . | -1 | -1 | . | .
Cc1nc2ccccc2c2oc(C(=O)Nc3ccc4c(c3)OCCO4)cc12 | 2 | -28* | 4 | 8 | -11 | -2
O=[N+]([O-])c1ccc(Cl)c(C2Nc3cccc4cccc(c34)N2)c1 | -1 | 0 | 2 | 56* | 31 | 28
CCN(CC)CCn1c2c(c(SCC(=O)Nc3cc(OC)cc(OC)c3)nc1=O)CCC2 | 8 | -1 | 7 | -5 | 2 | -8
Cn1c2c(c(=O)n(C)c1=O)CN(CCCN1CCOCC1)CN2 | 8 | 0 | -1 | -3 | -3 | 53*
O=C1CC(Sc2nnc(-c3ccccc3)o2)C(=O)N1c1ccccc1 (centres undefined) | -2 | 0 | -1 | 66* | -2 | -2
CN(C(=O)C1CCC(=O)N(CCc2ccc(Cl)cc2)C1)C1CCOCC1 (centres undefined) | 3 | 1 | 1 | -19 | -14 | 5
CCC(=O)N1CCCc2cc(S(=O)(=O)N3CCN(c4ccccn4)CC3)ccc21 | -5 | 1 | -5 | -2 | -7 | 26
CCOC(=O)c1ccccc1OC(=O)CS(=O)c1ccccc1[N+](=O)[O-] (centres undefined) | -3 | -2 | 2 | -1 | 2 | -5
COCCCNc1ccn2nc(-c3cccc(OCc4ccccc4)c3)cc2n1 | -4 | . | . | 4 | . | .
COCCN(C(=O)CSc1nnc(-c2ccccc2F)o1)c1c(N)n(CC(C)C)c(=O)[nH]c1=O | 9 | 1 | -1 | -2 | 21 | 34
O=C(Nc1ccc(C(O)(C(F)(F)F)C(F)(F)F)cc1)c1ccc(Cl)c([N+](=O)[O-])c1 | -2 | 5 | -1 | 64* | 15 | -4
COc1cc(OC)cc(C(=O)Nc2ccc(-n3cnnn3)c(C)c2)c1 | -6 | -3 | 7 | -2 | 5 | 89*
COc1ccccc1NC(=O)c1ccc(Br)o1 | -2 | 0 | -6 | 0 | -1 | 0
CCOc1cccc(=O)c2c(C)n(-c3ccc(C(=O)O)cc3)c(C)c12 | 2 | -36* | 0 | -3 | -3 | 18
O=C1C(Cl)=C(Nc2ccc(O)cc2)C(=O)c2ccccc21 | 2 | -2 | -1 | 70* | 34 | -3
O=C(NCCc1ccccc1)C1CCN(c2ncccn2)CC1 | 5 | 1 | 14* | -6 | 9 | -2
Cc1ccc(NC(=S)c2ccc3ccccc3n2)c(C)c1 | 11 | -38* | 0 | -24 | -8 | -1
O=C(Nc1cccc(S(=O)(=O)N2CCOCC2)c1)c1cc(S(=O)(=O)N2CCOCC2)c(Cl)cc1Cl | 13 | . | 2 | 2 | . | .
SMILES | HTR2A ag | MEX-5 binding | V-ATPase pH | Exocytosis inh | VLA-4 inh | GASC-1 inh
O=C(CN1c2cccc3cccc(c23)S1(=O)=O)N1CCCCC1 | -1 | . | -2 | -3 | -6 | -11
CCOc1ccc(S(=O)(=O)NCc2cccnc2)cc1C(C)C | -8 | 0 | -3 | -5 | 11 | -5
O=C(O)CSc1nc(C(F)(F)F)cc(=O)n1-c1ccccc1 | 17* | -2 | 2 | -2 | -1 | 6
CC(/C=C1\SC(=Nc2cccnc2)NC1=O)=C\c1ccccc1 | 9 | -3 | 0 | 57* | 3 | 4
Cc1ccc2c(c1C)-c1c(ccc(C)c1C)C(=O)C2=O | 0 | . | -4 | 106* | . | .
COc1cccc(/C=C2\SC(=S)N(NS(=O)(=O)c3ccccc3)C2=O)c1OC | 9 | -4 | -2 | -8 | -3 | 1
CCC(C(=O)OCC(=O)Nc1ccc(SC(F)F)cc1)c1ccccc1 (centres undefined) | -5 | 0 | 3 | 73* | . | -1
Cc1cccn2c(=O)c(C(=O)NC3CC(C)CC(C)(C)C3)c(O)nc12 (centres undefined) | -5 | -2 | 7 | 3 | -15 | 53*
CC12C=CC3(CN(Cc4ccccc4)C(=O)C3C1C(=O)NCc1ccco1)O2 (centres undefined) | 3 | -1 | 17* | -1 | -12 | 5
COc1ccc(C)cc1NC(=O)CSCc1cc(=O)n2c(C)csc2n1 | -5 | . | -3 | 3 | . | .
O=C(c1ccc(CS(=O)c2cccc(Cl)c2)o1)N1CCN(C2CCCCC2)CC1 (centres undefined) | -4 | -2 | -5 | -4 | 13 | -1
COc1ccccc1NS(=O)(=O)c1cc(C(=O)N2CCCC2)ccc1F | 0 | . | 1 | -6 | . | .
CN(C)Cc1cc(O)c(CN(C)C)cc1O | -13 | -35* | -1 | 4 | -2 | 3
CCOC(=O)C1=C(Cc2ccc(OC)cc2)C(=O)c2ccccc2C1=O | 5 | . | -3 | 105* | . | .
COc1ccc(NC(=O)/C=C/c2cccc(Br)c2)cn1 | -9 | -33* | -4 | 32 | -1 | -12
C[n+]1ccc2[nH]c3ccccc3c2c1 | -5 | . | . | 24 | . | .
Cn1c(=O)cc2c3c(c(N4CCCCC4)ccc31)C(=O)c1ccccc1-2 | 9 | -40* | 0 | 28 | -11 | -2
Cc1cc(Br)cc(Cl)c1OC(=O)c1ccncc1 | 5 | -1 | 0 | 2 | 5 | 12
O=C1Nc2ccccc2-n2nnnc2C1N1CCN(c2ccccn2)CC1 (centres undefined) | -5 | . | . | 3 | . | .
COc1cc(/C=C/C(=O)/C=C(O)/C=C/c2ccc(O)c(OC)c2)ccc1O | -2 | . | 2 | 69* | 0 | -4
CCOC(=O)C1(Cc2ccccc2)CCCN(CCO)C1 (centres undefined) | -1 | 0 | -4 | 54 | 9 | -3
CSC1=NNC(c2ccc(C(C)(C)C)cc2)=NN1 | 3 | 2 | -7 | 1 | 11 | 0
